In ChEMBL document CHEMBL3988442, “University of Dundee, Small-Polar-MMV Screening Library” (2021):
The whole screen tested about 53,000 compounds, of which about 900 (1.7%) showed an effect of 50% or more. Shown is part of a subset that was picked to be rich in strong results.

tested on: Mycobacterium tuberculosis; assay: Cornell - Phenotypic assay to identify agents that inhibit growth of Mycobacterium tuberculosis; assay type: functional; set-up: scale not given: direction of the effect not stated beside the values; conditions: 10 mM as filed; unlikely as a test dose

Structure (SMILES)	Percent Effect [%]
COCC(=O)N1CCN(C)CC(Cc2cc(N(C)C)ncn2)C1 (stereo unspecified)	14.46
COc1ccccc1N1CCC(CNCc2ccc(C#N)cc2)C1 (stereo unspecified)	28.32
O=C(NCCn1ccnc1)N1CCN(c2nccs2)CC1	-3.95
COc1ccc(CN2CCC3(CC(C(=O)NCC(C)C)=NO3)C2)cc1 (stereo unspecified)	19.34
Cc1cs/c(=N\C(=O)Cn2nc(N3CCOCC3)ccc2=O)[nH]1	32.69
COc1cccc(OC2CN(C(=O)c3ccoc3C)C2)c1	-6.916
Cc1cccc(CN2C(=O)C[C@H]3[C@@H]2CCN3Cc2ccc(F)cc2)n1.O=C(O)C(F)(F)F.O=C(O)C(F)(F)F	15.09
Cc1[nH]n(-c2ccccc2)c2nnc(N)c1-2	107.4
O=C(OCc1ccccc1)c1cccc(NC(=O)C2COCCO2)c1 (stereo unspecified)	-2.465
Cc1cc(C[C@@H]2CCC[C@H]2NCc2cc(C)c(O)c(C)c2)on1.O=C(O)CC(O)(CC(=O)O)C(=O)O	77.55
CCOCCCn1c(NC(=O)c2ccc(C)nc2)nc2ccccc21	49.04
Cc1nn(CC(=O)N2CCN(c3ccncc3)CC2)c(C)c1Cl	1.786
COCCN(C)C(C(=O)O)c1ccc2ccccc2c1 (stereo unspecified)	-16.36
Cc1cccc(CN2CCC3(CCN(c4ccccn4)C3)C2=O)c1.O=C(O)C(F)(F)F (stereo unspecified)	27.3
CCN1Cc2cc3c(cc2NCCC1=O)OCO3	-32.17
CC(CO)NC(=O)c1ccc(NCc2ccc(F)c(F)c2)cc1 (stereo unspecified)	4.78
COCCn1c(CN2CCCO2)cnc1S(=O)(=O)CC1CCCCC1	19.4
Cc1ccc(C(=O)N2C[C@H]3CCC[C@@]3(COc3ccccn3)C2)nc1.O=C(O)C(F)(F)F.O=C(O)C(F)(F)F	19.03
O=C(CC1CC1)N1CCN(Cc2ccncc2)c2ncccc2C1.O=C(O)C(F)(F)F.O=C(O)C(F)(F)F	7.793

Structure (SMILES)	Percent Effect [%]
O=S(=O)(NCCNc1cc(-n2cccn2)ncn1)c1cccs1	-21.67
COc1ccc(Cl)cc1C(=O)N1C[C@@H](NC(=O)N(C)C)[C@H](C(C)C)C1	-26.21
Cc1nn(C)c(N(C)C)c1CNC(C)c1cccc(OC(C)C)c1 (stereo unspecified)	54.17
Cc1nc(C)n(CC2CCCCN2Cc2cn3ccccc3n2)n1 (stereo unspecified)	-36.82
CSCC(CCO)Nc1nc(C(F)F)nc2ccccc12 (stereo unspecified)	41.07
CC(c1nc(C(C)(C)C)no1)N1CCN(C(=O)CN2CCOCC2)CC1 (stereo unspecified)	8.353
CCc1ccc(S(=O)(=O)Nc2cnc(N3CCOCC3)nc2)cc1	24.89
Cc1ccccc1NC1CCN(C(=O)CCc2ccco2)CC1	50.28
COCCNC(=O)c1ccccc1-n1cc(CN)cn1	-18.17
COCC1c2c(cnn2C)CCN1Cc1ccsc1 (stereo unspecified)	24.96
Nc1ncc2c(n1)CN(C1CCCC1)C2=O	100.2
CC(C)CNC(=O)C[S+]([O-])Cc1csc(C2CCCCC2)n1 (stereo unspecified)	18.38
CN1CCC(N(CCc2ccccc2)C(=O)COCC2CCCO2)CC1 (stereo unspecified)	41.94
c1ccc2ncc(CC3CCNC3)cc2c1 (stereo unspecified)	-46.09
COC(=O)C(C)NC(=O)CSCc1nc(O)c2cc(C(C)C)sc2n1 (stereo unspecified)	10.11
O=C(NCC1CCOC1)c1csc(-c2ccc(Cl)cc2)n1 (stereo unspecified)	25.26
Cc1ccc(-c2noc(C3CCN3C(=O)c3ccn(C)n3)n2)s1 (stereo unspecified)	54.98
O=C(c1cc(-c2cccs2)on1)N1CCCCC1Cn1cccn1 (stereo unspecified)	6.3
Cc1cc(C)n(CC2CN(CC(=O)NC3CCCC3)CCO2)n1 (stereo unspecified)	-7.412

Structure (SMILES)	Percent Effect [%]
CCc1noc(CN(Cc2ccc3c(c2)OCO3)C2CCCC2)n1	1.573
Cc1csc2c(C3CCN(CCCOc4ccccc4)CC3)nc(C)n12	35.94
CC(NC(=O)OC(C)(C)C)c1nnc(S(=O)(=O)Cc2ccccc2Cl)o1 (stereo unspecified)	105.8
NC(=O)C1=NC2=NS(=O)(=O)c3ccccc3N2N1Cc1ccccc1Cl	106.2
COc1ccccc1CCNC(=O)C1CCC(Cn2cnnn2)CC1 (stereo unspecified)	3.007
CCN1N=C(C(=O)N2CCCC(c3nc(C)c(C)s3)C2)CCC1=O (stereo unspecified)	-28.99
CCCc1nc(NC2(COC)CCCC2)c2cnn(C)c2n1	21.48
COCC(=O)N(Cc1ccc2cc[nH]c2c1)C1CC1	57.03
COC(=O)C1CCN(C(=O)c2ccc(N(C)S(C)(=O)=O)c(C)c2)CC1	-22.29
CCCn1nnc(NCc2cc(Br)cc(Br)c2OC)n1	40.71
CS(=O)(=O)N1CCC(CNc2cc(Cl)ccc2C#N)CC1	-6.261
CNc1ccc(C2CN(c3nc(C)cc(C)n3)CCO2)nc1 (stereo unspecified)	51.49
Cc1ccc(OCC(=O)Nc2cc(C(=O)O)cc(S(C)(=O)=O)c2)cc1C	18.88
CCc1nnc(Nc2cc(C)nc(C3CN(C(=O)C(C)C)CCO3)c2)s1 (stereo unspecified)	1.783
CC(C)c1nccc(C2CC(=O)Nc3n[nH]c(C4CCC4)c32)n1 (stereo unspecified)	28.48
c1ccc(COC2CCN(c3cncc(-n4cccn4)n3)CC2)cc1	60.34
CCOc1ccccc1C(=O)NS(=O)(=O)c1ccc2c(c1)OCCCO2	27.03
CCn1cc(S(=O)(=O)NC(=O)CCc2c[nH]c3ccccc23)cn1	53.27
